POLI inh: qHTS for Inhibitors of Polymerase Iota. AID 588590, 2011. 1% of 390,000 active. Potency, µM (series often up to 115 µM), most hits filed as inhibitors. DNA polymerase iota (Homo sapiens), Q9UNA4. Pol iota fluorescent replication assay, 10 min
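Fluorescent replication assay read twice, at 0 min and 10 min after adding 50 nM (final) substrate. Enzyme (10 nM) and compounds were first incubated 15 min at room temperature; enzyme-free buffer wells were negative controls.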
APE1 inh-1: qHTS Assay for Inhibitors of the Human Apurinic/apyrimidinic Endonuclease 1 (APE1). DNA repair nuclease/redox regulator APEX1 (Homo sapiens), P27695. recombinant APE1, TAMRA/BHQ-2 abasic DNA cleavage fluorescence. Potency, µM (top dose mostly 65.8 µM), usual class: inhibitors. 0.35% of 350,000 active; further: nearly all actives have a fitted effect of over 55% in size
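Incision of a quenched TAMRA/BHQ-2 THF abasic-site duplex (50 nM) by 0.75 nM APE1, after 15 min compound preincubation, measured as fluorescence increase over three 60 s reads. Values normalized to buffer, DMSO and NSC13755 control wells.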
Pol beta inh-1: qHTS Assay for Inhibitors of DNA Polymerase Beta; P06746; 1.3% of 340,000 active; Potency, µM (highest dose often 114 µM), usual class: inhibitors; Pol beta primer extension/strand displacement, fluorescence kinetic
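Values derive from four-parameter Hill fits of normalized kinetic data: reads at 0 and 10 min following addition of 50 nM substrate to 10 nM Pol beta preincubated 15 min with compound.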
GLS inhibitor: qHTS for Inhibitors of Glutaminase (GLS). Glutaminase kidney isoform, mitochondrial (Homo sapiens), O94925. Potency, µM (series often up to 45.5 µM), hits mostly inhibitors. GLS enzymatic activity, qHTS titration. 0.21% of 410,000 active
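Read-out is an Amplex red fluorescence increase coupled through glutamate oxidase and HRP, measured before and after 30 min room-temperature incubation. hKGA is in 45 mM KH2PO4 (pH 8.2) with 0.02% Tween-20; glutamine added as 1mM solution.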
Pol eta inh-1: qHTS for Inhibitors of Polymerase Eta | DNA polymerase eta (Homo sapiens), Q9Y253 | recombinant Pol eta, fluorescent DNA replication assay | Potency, µM (series often up to 114 µM), usual class: inhibitors | 1.2% of 390,000 active | AID 588591, 2011
Target sequence (Q9Y253 whole entry, looked up): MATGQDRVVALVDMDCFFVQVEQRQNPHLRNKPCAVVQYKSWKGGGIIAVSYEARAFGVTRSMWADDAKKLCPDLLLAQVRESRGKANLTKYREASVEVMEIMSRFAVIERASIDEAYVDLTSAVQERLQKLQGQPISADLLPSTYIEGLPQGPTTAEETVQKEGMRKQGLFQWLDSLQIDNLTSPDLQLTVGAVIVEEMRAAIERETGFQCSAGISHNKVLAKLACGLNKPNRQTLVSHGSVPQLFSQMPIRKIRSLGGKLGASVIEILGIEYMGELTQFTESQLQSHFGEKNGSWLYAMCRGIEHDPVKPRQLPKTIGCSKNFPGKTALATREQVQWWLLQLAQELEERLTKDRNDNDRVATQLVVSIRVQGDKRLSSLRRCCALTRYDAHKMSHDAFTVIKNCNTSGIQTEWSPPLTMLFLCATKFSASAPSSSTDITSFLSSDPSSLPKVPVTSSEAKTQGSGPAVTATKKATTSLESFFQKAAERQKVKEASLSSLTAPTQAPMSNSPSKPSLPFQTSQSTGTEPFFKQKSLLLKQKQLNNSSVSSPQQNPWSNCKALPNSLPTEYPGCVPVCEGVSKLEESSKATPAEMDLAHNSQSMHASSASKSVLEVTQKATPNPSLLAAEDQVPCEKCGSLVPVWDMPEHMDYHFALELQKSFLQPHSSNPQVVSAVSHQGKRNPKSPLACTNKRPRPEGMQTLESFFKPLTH
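Pol eta (10 nM) was preincubated with compounds for 15 min at room temperature, after which fluorescent replication substrate (50 nM final) was added to start the reaction. Fluorescence was read kinetically at 0 and 10 min.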
Pol kappa inh-1: qHTS for Inhibitors of Polymerase Kappa. AID 588579, 2011. 0.53% of 400,000 active. purified Pol kappa, fluorescent DNA synthesis assay, 10 min. Potency, µM (highest dose often 107 µM), usual class: inhibitors
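Activity was followed as the change in fluorescence between reads at 0 and 10 min after starting the reaction with 50 nM substrate. Beforehand, 10 nM polymerase had been preincubated with compound for 15 min at room temperature.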
APE1 dye cs: Counterscreen for APE1 Inhibitors: Fluorescent Dye Displacement Assay; shares compounds with APE1 inh-1; DNA fluorescent dye displacement counterscreen, fluorescence; Potency, µM (series often up to 28.5 µM), most hits filed as inhibitors; 7% of 480 active;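 further: loss of thiazole orange fluorescence as the dye is displaced from duplex DNA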
Endo IV inh: Counterscreen for APE1 Inhibitors: qHTS Assay for Inhibitors of Endonuclease IV; shares compounds with APE1 inh-1; E. coli Endo IV, fluorogenic AP-site DNA cleavage; Potency, µM (top dose mostly 27.1 µM), hits mostly inhibitors; 4% of 560 active
APE1 inh-2: Confirmation qHTS Assay for Inhibitors of the Human Apurinic/apyrimidinic Endonuclease 1 (APE1). shares compounds with APE1 inh-1. purified APE1, fluorogenic abasic-site DNA cleavage. Potency, µM (doses to about 57.1 µM), usual class: inhibitors. 44% of 750 active; further: nearly all actives have a fitted effect of over 30% in size
APE1 FP: qHTS FP-Based Assay for Inhibitors of the Human Apurinic/apyrimidinic Endonuclease 1 (APE1) | AID 2573, 2010 | 7% of 480 active | shares compounds with APE1 inh-1 | APE1 binding to TAMRA-labelled double-stranded DNA, fluorescence polarization displacement | Potency, µM (series often up to 28.5 µM), hits mostly inhibitors
Pol beta inh-2: Inhibitors of DNA Polymerase Beta: Hit validation. Pol beta primer extension/strand displacement, fluorescence kinetic. Potency, µM, hits mostly inhibitors. shares compounds with Pol beta inh-1. 87% of 250 active; calls by dose curve
Klenow inh: Inhibitors of DNA Polymerase Beta: Hit Validation in Klenow Fragment Assay. 250 tested, under 10 active. Klenow exo- polymerase counter-screen, fluorescent DNA substrate. activity change, negative = inhibition, % at 57.1 µM. AID 540300, 2011. shares compounds with Pol beta inh-1
HIV RT inh: Inhibitors of DNA Polymerase Beta: Hit Validation in HIV-RT Assay; shares compounds with Pol beta inh-1; HIV-1 RT polymerase activity, counter-screen; activity % (negative = inhibition, positive = activation), % at 57.1 µM; 250 tested, under 10 active; AID 540301, 2011
POLB valid: Inhibitors of DNA Polymerase Beta: Hit Validation in Radiolabeled Extension Assay | shares compounds with Pol beta inh-1 | radiolabeled primer extension gel assay, phosphorimager | inhibition, % at 10 µM | 91% of 110 active | AID 540325, 2011;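 active means inhibition at 10 µM of 30% or more; inconclusive means no clear call, values can overlap the other calls; inactive means inhibition at 10 µM under 30%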
TbPGK inh: qHTS for inhibitors of Phosphogylcerate Kinase: Hit Validation Screen; shares compounds with Pol kappa inh-1; 79% of 500 active; TbPGK coupled GAPDH assay, Kinase-Glo luminescence; Potency, µM (highest dose often 57.5 µM), hits mostly inhibitors; further: nearly all actives have a fitted effect of over 65% in size
Pol iota confirm: qHTS for Inhibitors of Polymerase Iota: Confirmatory Assay for Cherry-picked Compounds | Pol iota primer extension, TAMRA/BHQ fluorescence | Potency, µM, actives largely listed as inhibitors | AID 720496, 2013 | shares compounds with Pol kappa inh-1 | 77% of 1,500 active
Pol kappa inh-2: qHTS for Inhibitors of Polymerase Kappa: Confirmatory Assay for Cherry-picked Compounds | shares compounds with Pol eta inh-1 | purified Pol-kappa, fluorescent strand-displacement substrate | Potency, µM, most hits filed as inhibitors | 76% of 920 active | AID 720501, 2013
Pol eta inh-2: qHTS for Inhibitors of Polymerase Eta: Confirmatory Assay for Cherry-picked Compounds; Pol eta primer extension, TAMRA/BHQ fluorescence, 10 min; 64% of 2,600 active; Potency, µM, actives largely listed as inhibitors; shares compounds with Pol eta inh-1
Of the large screens only hits and unclear results are named; the others gave an inactive call (follow-up assays come after a bar, where shown); ! = a repeat was not active. Hits are enriched below; roughly 2.4% of the tested compounds scored in any of these assays. Unless noted, the call rests on the fitted dose curve; in most records, active means well fitted curve in the direction sought with a large enough effect; inconclusive means small, poorly fitted or top-dose-only effect, or another doubt; inactive means no such curve, though single readings can be large; an effect the other way counts as inactive or inconclusive.

CC(=O)N1N=C(c2ccc(C)cc2)OC1c1ccc(Br)cc1 (stereo unspecified)	none
COc1cc2c(cc1NC(=O)C(C)Sc1ccc(C)cc1)oc1ccccc12 (stereo unspecified)	none
Cc1ccc(C2(C)NC(=O)N(CC(=O)N3CCN(S(=O)(=O)c4cccc(F)c4)CC3)C2=O)cc1 (stereo unspecified)	none
O=C(COC(=O)Cn1cnc2ccccc21)Nc1cccc([N+](=O)[O-])c1	none
CC(C)N(C(=O)Nc1ccc2nccnc2c1)C(C)C	Pol eta inh-1 inconclusive
O=C1CCCC2=C1C(c1ccc(O)c(O)c1)Nc1ccc3ncccc3c12 (stereo unspecified)	POLI inh 12.6µM, APE1 inh-1 14.1µM, Pol beta inh-1 11.2µM, Pol eta inh-1 35.5µM, Pol kappa inh-1 39.8µM | APE1 dye cs inconclusive | Endo IV inh inactive | APE1 inh-2 inconclusive | APE1 FP inactive | Pol iota confirm inconclusive | Pol eta inh-2 inconclusive
N#Cc1c(NC(=O)CSc2ncnc3sccc23)oc(-c2ccco2)c1-c1ccco1	POLI inh inconclusive, APE1 inh-1 inconclusive, Pol beta inh-1 10µM, Pol eta inh-1 14.1µM, Pol kappa inh-1 44.7µM | APE1 dye cs 10µM | Endo IV inh inactive | APE1 inh-2 inconclusive | APE1 FP inactive | Pol beta inh-2 28.2 | Klenow inh inactive | HIV RT inh inactive | POLB valid 92.8 | Pol iota confirm 42.3 | Pol kappa inh-2 6.7 | Pol eta inh-2 19
O=C(O)c1ccc(-n2cccc2/C=C2/NC(=O)N(c3ccccc3)C2=O)cc1	POLI inh 3.2µM, APE1 inh-1 2.5µM, Pol beta inh-1 inconclusive, GLS inhibitor 10µM, Pol eta inh-1 2.8µM, Pol kappa inh-1 22µM | APE1 dye cs inactive | Endo IV inh inactive | APE1 inh-2 4µM | APE1 FP 13µM | TbPGK inh 5.8µM | Pol iota confirm 3.4 | Pol eta inh-2 5.4
O=C(O)c1ccc(-n2cccc2/C=C2/NC(=O)N(c3cccc(Cl)c3)C2=O)cc1	POLI inh 2µM, APE1 inh-1 2.8µM, Pol beta inh-1 2.2µM, GLS inhibitor inconclusive, Pol eta inh-1 3.5µM, Pol kappa inh-1 16µM | APE1 dye cs inconclusive | Endo IV inh inactive | APE1 inh-2 13µM | APE1 FP 11µM | TbPGK inh 5.8µM | Pol iota confirm 3.4 | Pol eta inh-2 9.5
O=C(O)[C@@H]1C[C@H](C(=O)O)N1	POLI inh inconclusive, Pol kappa inh-1 inconclusive (no result: GLS inhibitor)
NC[C@H](O)c1ccc(O)c(O)c1	POLI inh 4µM!, APE1 inh-1 0.89µM!, GLS inhibitor inconclusive, Pol kappa inh-1 0.71µM! | APE1 dye cs inactive | Endo IV inh inactive | APE1 inh-2 0.79µM | APE1 FP inconclusive | Pol iota confirm 1.5 | Pol eta inh-2 1.9
COC/C=C/C1=CC2=CC(=O)C(C)(OC(=O)c3cnc4ccccc4n3)C(=O)C2=CN1c1ccc(OC)cc1 (stereo unspecified)	POLI inh inconclusive, Pol eta inh-1 inconclusive (no result: Pol beta inh-1)

Source: PubChem BioAssay
